# Compounds without any hit were thinned out: in the full panel of roughly 79,000, 15% have a hit. A number with no mark means an inactive call. The source made the active and inactive calls. No stated cut-off is given here; in the data, active means growth inhibition above about 70%; inactive means the rest.
# How the values were obtained:
# [1] = NCI Yeast Anticancer Drug Screen. Data for the rad52 strain (AID 147);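 further: 0% = growth of vehicle-treated control cultures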; settings: S. cerevisiae rad52 mutant growth inhibition, active compounds read high
# Outline: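 Measured: yeast growth inhibition. System: strain with a defined DNA damage repair alteration. Reference: vehicle-treated control cultures.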
# [2] = NCI Yeast Anticancer Drug Screen. Data for the wt1 strain (AID 149);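 further: 0% = growth of vehicle-treated wt1 cultures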; settings: S. cerevisiae wt1 strain (SPY 50644) growth inhibition, active compounds read high
# Outline: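 Measured: growth of wt1 yeast under compound versus vehicle treatment, reported as inhibition.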
# [3] = NCI Yeast Anticancer Drug Screen. Data for the rad50EPP+ strain (AID 151);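 further: 0% = growth of vehicle-treated control cultures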; settings: S. cerevisiae rad50 mutant strain, active compounds read high
# Outline: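 One strain with a rad50 alteration (rad50EPP+) was compound-treated, its growth then compared to that of vehicle controls.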
# [4] = NCI Yeast Anticancer Drug Screen. Data for the mgt1 strain (AID 153); settings: S. cerevisiae mgt1 mutant growth inhibition, active compounds read high
# Outline: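 After exposure of the mgt1 yeast mutant to compound, growth was measured and reported as inhibition compared with vehicle controls.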
# [5] = NCI Yeast Anticancer Drug Screen. Data for the rad50 strain (AID 155);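 further: 0% = growth of vehicle-only cultures of the same strain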; settings: S. cerevisiae rad50 strain growth inhibition, active compounds read high
# Outline: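 Growth of the mutant yeast was measured after compound exposure and referenced to vehicle-treated cultures.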
# [6] = NCI Yeast Anticancer Drug Screen. Data for the mec2-1 strain (AID 157); settings: S. cerevisiae mec2-1 strain, active compounds read high
# Outline: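 Test agents were screened against the mec2-1 yeast strain, with defined DNA repair or cell cycle alteration. Growth was scored as inhibition against vehicle-only controls.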
# [7] = NCI Yeast Anticancer Drug Screen. Data for the rad14 strain (AID 159);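 further: 0% = growth of vehicle-treated control cultures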; settings: S. cerevisiae rad14 strain growth inhibition, active compounds read high
# Outline: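 Here, inhibition of yeast growth was measured after compound exposure, using a strain with a genetic defect in DNA damage repair and vehicle-treated cultures as the reference.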
# [8] = NCI Yeast Anticancer Drug Screen. Data for the sgs1 mgt1 strain (AID 161);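 further: 0% = growth of cultures given vehicle only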; settings: S. cerevisiae sgs1 mgt1 strain, active compounds read high
# Outline: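 Mutant yeast exposed to compound; growth scored against vehicle-only wells.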
# [9] = NCI Yeast Anticancer Drug Screen. Data for the CLN2oe strain (AID 163);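 further: 0% = growth of vehicle-only control cultures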; settings: S. cerevisiae CLN2oe strain, active compounds read high
# Outline: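 Here, growth inhibition in a cell-cycle-altered yeast strain after compound exposure was quantified against vehicle control growth.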
# [10] = NCI Yeast Anticancer Drug Screen. Data for the cln2 rad14 strain (AID 165);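 further: 0% = growth equal to vehicle treated cultures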; settings: S. cerevisiae cln2 rad14 strain, active compounds read high
# Outline: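 Growth of compound-exposed yeast (cln2 rad14 genotype) measured and expressed as inhibition relative to vehicle.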
# [11] = NCI Yeast Anticancer Drug Screen. Data for the bub3 strain (AID 167); settings: S. cerevisiae bub3 mutant strain, active compounds read high
# Outline: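 Whole-cell yeast assay. The mutant strain was incubated with compounds, and growth inhibition was determined by comparison with vehicle-treated cells.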
# [12] = NCI Yeast Anticancer Drug Screen. Data for the wt2 strain (AID 169);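 further: 0% = growth of vehicle-treated yeast cultures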; settings: S. cerevisiae wt2 strain growth inhibition, active compounds read high
# Outline: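 Genetically defined yeast strains from a DNA-repair/cell-cycle panel were used. Compound-exposed yeast growth was measured, and the inhibition was calculated relative to vehicle treatment.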
# [13] = NCI Yeast Anticancer Drug Screen. Data for the mlh1 strain (AID 171);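 further: 0% = growth of vehicle-treated control cultures of the same strain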; settings: S. cerevisiae mlh1 strain growth inhibition, active compounds read high
# Outline: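 Here the genetically defined yeast mutant is grown with each compound, and the extent to which its growth falls below that of vehicle-exposed cells is reported.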
# [14] = NCI Yeast Anticancer Drug Screen. Data for the sgs1 strain (AID 173);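 further: 0% = growth of vehicle-only control cultures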; settings: S. cerevisiae sgs1 mutant, active compounds read high
# Outline: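 Relative growth inhibition, referenced to vehicle, was determined in a yeast strain with a defined alteration affecting DNA damage repair or cell cycle control after compound exposure.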
# [15] = NCI Yeast Anticancer Drug Screen. Data for the mlh1 rad18 strain (AID 175); settings: S. cerevisiae mlh1 rad18 strain growth inhibition, active compounds read high
# Outline: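 In this whole-cell yeast screen, a strain with altered DNA damage repair is challenged with compound, and its growth is measured against matched vehicle-treated controls.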
# [16] = NCI Yeast Anticancer Drug Screen. Data for the rad18 strain (AID 177); settings: S. cerevisiae rad18 mutant growth inhibition, active compounds read high
# Outline: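 Screen uses a yeast strain with a defined lesion in DNA damage repair; compound effect is read as loss of growth compared to untreated vehicle cultures.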
# [17] = at 5.0 µM (retest, dose inferred, filed as 0.5)
# [18] = at 50.0 µM (retest, dose inferred, filed as 5.0)
compound,measurement,setting,value
CCCCCCCCSC1=C(Cl)C(=O)C(OC)=C(OC)C1=O,growth inhibition,[1]; at 1.2 µM,-25%
same,growth inhibition,[1]; at 3.7 µM,-19%
same,growth inhibition,[1]; at 11.0 µM,15%
same,growth inhibition,[1]; at 33.0 µM,53%
same,growth inhibition,[1]; at 100.0 µM,87% (active)
same,growth inhibition,[2]; at 1.2 µM,-55%
same,growth inhibition,[2]; at 3.7 µM,-23%
same,growth inhibition,[2]; at 11.0 µM,-17%
same,growth inhibition,[2]; at 33.0 µM,0%
same,growth inhibition,[2]; at 100.0 µM,88% (active)
same,growth inhibition,[3]; at 1.2 µM,-29%
same,growth inhibition,[3]; at 3.7 µM,-44%
same,growth inhibition,[3]; at 11.0 µM,-1%
same,growth inhibition,[3]; at 33.0 µM,18%
same,growth inhibition,[3]; at 100.0 µM,73% (active)
same,growth inhibition,[4]; at 1.2 µM,-30%
same,growth inhibition,[4]; at 3.7 µM,-41%
same,growth inhibition,[4]; at 11.0 µM,-24%
same,growth inhibition,[4]; at 33.0 µM,17%
same,growth inhibition,[4]; at 100.0 µM,85% (active)
same,growth inhibition,[5]; at 1.2 µM,-25%
same,growth inhibition,[5]; at 3.7 µM,-16%
same,growth inhibition,[5]; [17],25%
same,growth inhibition,[5]; at 11.0 µM,-17%
same,growth inhibition,[5]; at 33.0 µM,19%
same,growth inhibition,[5]; [18],68%
same,growth inhibition,[5]; at 50.0 µM,22.6%
same,growth inhibition,[5]; at 100.0 µM,83% (active)
same,growth inhibition,[6]; at 1.2 µM,-37%
same,growth inhibition,[6]; at 3.7 µM,-30%
same,growth inhibition,[6]; [17],24%
same,growth inhibition,[6]; at 11.0 µM,-4%
same,growth inhibition,[6]; at 33.0 µM,13%
same,growth inhibition,[6]; [18],68%
same,growth inhibition,[6]; at 50.0 µM,54.1%
same,growth inhibition,[6]; at 100.0 µM,80% (active)
same,growth inhibition,[7]; at 1.2 µM,-32%
same,growth inhibition,[7]; at 3.7 µM,-11%
same,growth inhibition,[7]; at 11.0 µM,-14%
same,growth inhibition,[7]; at 33.0 µM,2%
same,growth inhibition,[7]; at 100.0 µM,66%
same,growth inhibition,[8]; [17],22%
same,growth inhibition,[8]; [18],10%
same,growth inhibition,[8]; at 50.0 µM,69.1%
same,growth inhibition,[9]; at 1.2 µM,-16%
same,growth inhibition,[9]; at 3.7 µM,-6%
same,growth inhibition,[9]; at 11.0 µM,21%
same,growth inhibition,[9]; at 33.0 µM,33%
same,growth inhibition,[9]; at 100.0 µM,80% (active)
same,growth inhibition,[10]; [17],13%
same,growth inhibition,[10]; [18],-24%
same,growth inhibition,[10]; at 50.0 µM,35.1%
same,growth inhibition,[11]; at 1.2 µM,-40%
same,growth inhibition,[11]; at 3.7 µM,-30%
same,growth inhibition,[11]; [17],20%
same,growth inhibition,[11]; at 11.0 µM,-43%
same,growth inhibition,[11]; at 33.0 µM,-15%
same,growth inhibition,[11]; [18],6%
same,growth inhibition,[11]; at 50.0 µM,59%
same,growth inhibition,[11]; at 100.0 µM,57%
same,growth inhibition,[12]; at 1.2 µM,-31%
same,growth inhibition,[12]; at 3.7 µM,-19%
same,growth inhibition,[12]; at 11.0 µM,-46%
same,growth inhibition,[12]; at 33.0 µM,-11%
same,growth inhibition,[12]; at 100.0 µM,87% (active)
same,growth inhibition,[13]; at 1.2 µM,-38%
same,growth inhibition,[13]; at 3.7 µM,-31%
same,growth inhibition,[13]; at 11.0 µM,6%
same,growth inhibition,[13]; at 33.0 µM,27%
same,growth inhibition,[13]; at 100.0 µM,78% (active)
same,growth inhibition,[14]; at 1.2 µM,-42%
same,growth inhibition,[14]; at 3.7 µM,-27%
same,growth inhibition,[14]; at 11.0 µM,8%
same,growth inhibition,[14]; at 33.0 µM,3%
same,growth inhibition,[14]; at 100.0 µM,80% (active)
same,growth inhibition,[15]; [17],36%
same,growth inhibition,[15]; [18],84% (active)
same,growth inhibition,[15]; at 50.0 µM,79.3% (active)
same,growth inhibition,[16]; at 1.2 µM,-15%
same,growth inhibition,[16]; at 3.7 µM,-26%
same,growth inhibition,[16]; at 11.0 µM,1%
same,growth inhibition,[16]; at 33.0 µM,58%
same,growth inhibition,[16]; at 100.0 µM,85% (active)
N#Cc1nc(Nc2ccc(Cl)cc2)sc1N,growth inhibition,[1]; at 1.2 µM,-33%
same,growth inhibition,[1]; at 3.7 µM,-29%
same,growth inhibition,[1]; at 11.0 µM,-25%
same,growth inhibition,[1]; at 33.0 µM,32%
same,growth inhibition,[1]; at 100.0 µM,80% (active)
same,growth inhibition,[2]; at 1.2 µM,-6%
same,growth inhibition,[2]; at 3.7 µM,-4%
same,growth inhibition,[2]; at 11.0 µM,-16%
same,growth inhibition,[2]; at 33.0 µM,41%
same,growth inhibition,[2]; at 100.0 µM,73% (active)
same,growth inhibition,[3]; at 1.2 µM,-36%
same,growth inhibition,[3]; at 3.7 µM,-27%
same,growth inhibition,[3]; at 11.0 µM,-17%
same,growth inhibition,[3]; at 33.0 µM,-1%
same,growth inhibition,[3]; at 100.0 µM,36%
same,growth inhibition,[4]; at 1.2 µM,-6%
same,growth inhibition,[4]; at 3.7 µM,-10%
same,growth inhibition,[4]; at 11.0 µM,1%
same,growth inhibition,[4]; at 33.0 µM,80% (active)
same,growth inhibition,[4]; at 100.0 µM,94% (active)
same,growth inhibition,[5]; at 1.2 µM,-4%
same,growth inhibition,[5]; at 3.7 µM,-9%
same,growth inhibition,[5]; [17],18%
same,growth inhibition,[5]; at 11.0 µM,-1%
same,growth inhibition,[5]; at 33.0 µM,27%
same,growth inhibition,[5]; [18],-8%
same,growth inhibition,[5]; at 50.0 µM,89.2% (active)
same,growth inhibition,[5]; at 100.0 µM,61%
same,growth inhibition,[6]; at 1.2 µM,-37%
same,growth inhibition,[6]; at 3.7 µM,-8%
same,growth inhibition,[6]; [17],8%
same,growth inhibition,[6]; at 11.0 µM,-15%
same,growth inhibition,[6]; at 33.0 µM,19%
same,growth inhibition,[6]; [18],53%
same,growth inhibition,[6]; at 50.0 µM,36.1%
same,growth inhibition,[6]; at 100.0 µM,42%
same,growth inhibition,[7]; at 1.2 µM,-31%
same,growth inhibition,[7]; at 3.7 µM,-19%
same,growth inhibition,[7]; at 11.0 µM,-16%
same,growth inhibition,[7]; at 33.0 µM,34%
same,growth inhibition,[7]; at 100.0 µM,91% (active)
same,growth inhibition,[8]; [17],9%
same,growth inhibition,[8]; [18],30%
same,growth inhibition,[8]; at 50.0 µM,76.2% (active)
same,growth inhibition,[9]; at 1.2 µM,25%
same,growth inhibition,[9]; at 3.7 µM,20%
same,growth inhibition,[9]; at 11.0 µM,27%
same,growth inhibition,[9]; at 33.0 µM,58%
same,growth inhibition,[9]; at 100.0 µM,44%
same,growth inhibition,[10]; [17],39%
same,growth inhibition,[10]; [18],92% (active)
same,growth inhibition,[10]; at 50.0 µM,84.6% (active)
same,growth inhibition,[11]; at 1.2 µM,18%
same,growth inhibition,[11]; at 3.7 µM,23%
same,growth inhibition,[11]; [17],10%
same,growth inhibition,[11]; at 11.0 µM,17%
same,growth inhibition,[11]; at 33.0 µM,32%
same,growth inhibition,[11]; [18],70% (active)
same,growth inhibition,[11]; at 50.0 µM,86% (active)
same,growth inhibition,[11]; at 100.0 µM,94% (active)

# Reference: PubChem BioAssay (NCI)
